Bioassay records: PubChem, several laboratories
This is a sample that favours compounds with a hit; in the whole collection about 2.4% have one here.
SENP6 block = SENP6 protease inhibition; Q9GZR1; 1.8% of 330,000 active; Recombinant SENP6 catalytic domain, aminoluciferin luminescence; inhibition, % at 10 µM;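 active = inhibition above about 50% at the single tested dose, limit read from the data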;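 note: plate controls were DMSO wells with enzyme for no effect and DMSO wells lacking enzyme for full effect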
SENP7 block = inhibitors of human SENP7 protease | Q9BQF6 | recombinant SENP7, Z-RLRGG-aminoluciferin luminescence, 40 min | inhibition, % at 5 µM | 1.5% of 330,000 active | AID 434973;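 active = inhibition above about 50% at the single test dose, limit read from the data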;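 note: plate controls were DMSO with enzyme for no effect and no enzyme buffer wells for full effect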
SENP8 block-1 = blocks human SENP8 cleavage of Nedd8 substrate | recombinant SENP8, Nedd8 substrate fluorescence | inhibition, % at 20 µM | 0.64% of 360,000 active; in the data active = inhibition mostly above about 40%, no sharp cut-off; inactive = mostly below about 27%
Target sequence (Q96LD8 whole entry, looked up): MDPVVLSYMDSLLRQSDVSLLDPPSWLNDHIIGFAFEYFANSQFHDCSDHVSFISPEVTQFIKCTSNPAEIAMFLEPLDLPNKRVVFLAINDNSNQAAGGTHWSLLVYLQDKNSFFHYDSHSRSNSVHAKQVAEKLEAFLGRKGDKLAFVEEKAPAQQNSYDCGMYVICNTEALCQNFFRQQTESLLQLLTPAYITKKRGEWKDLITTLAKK
SENP8 block-2 = inhibitors of human SENP8 protease | purified SENP8, Z-RLRGG-aminoluciferin cleavage, luminescence | inhibition, % at 10 µM | 1.2% of 330,000 active; in the data active = inhibition above about 50%
Platelet DG rel = platelet dense granule release activity; human platelet-rich plasma, SFLLRN dense granule ATP release, luminescence; inhibition, %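 (compounds screened at 7.5 µM in platelet-rich plasma)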; 0.22% of 300,000 active;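 active = mean replicate score, as percent of positive control, at or above 50; inconclusive = mean below 50 but at least one replicate at or above 50; inactive = mean and every replicate below 50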
SENP8 confirm = human SENP8 inhibition, confirmed. shares compounds with SENP7 block. Recombinant SENP8, Z-RLRGG-aminoluciferin luminescence, 60 min. inhibition, % at 12.5 µM. 40% of 6,200 active;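 active = mean inhibition across replicates above about 50%, limit read from the data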
SENP6 confirm = human SENP6 inhibition, confirmed. inhibition, % at 12.5 µM. shares compounds with SENP7 block. recombinant SENP6, Z-RLRGG-aminoluciferin luminescence. 58% of 6,200 active
SENP7 confirm = confirmation of human SENP7 protease inhibitors; recombinant SENP7, Z-RLRGG-aminoluciferin luminescence, 40 min; inhibition, % at 12.5 µM; shares compounds with SENP7 block; 69% of 6,200 active
Casp3 SENP sel = caspase-3 inhibition (SENP selectivity assay); 60% of 6,200 active; inhibition, % at 12.5 µM; purified caspase-3, Z-DEVD-aminoluciferin luminescence, 60 min; AID 488918; shares compounds with SENP7 block;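 active = mean inhibition above about 50%, limit read from the data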;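 note: plate controls were enzyme with DMSO for no effect and wells without caspase-3 for full effect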
Target sequence (P42574 28-227 limits assumed): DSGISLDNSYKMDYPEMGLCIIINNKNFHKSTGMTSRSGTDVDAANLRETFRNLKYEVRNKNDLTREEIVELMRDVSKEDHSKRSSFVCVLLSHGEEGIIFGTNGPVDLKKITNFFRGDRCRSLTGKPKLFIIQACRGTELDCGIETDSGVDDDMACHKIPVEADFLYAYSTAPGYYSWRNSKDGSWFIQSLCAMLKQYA
SENP luc ctr = counter-screen for SENP inhibitors: luminescence interference; 39% of 6,200 active; Pre-incubated SENP8/Z-RLRGG-aminoluciferin, luciferase luminescence interference; inhibition, % at 12.5 µM; shares compounds with SENP7 block;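 active = mean inhibition above about 50% when retested at one dose, limit read from the data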;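 note: plate controls were DMSO wells with completed reaction for no effect and substrate without enzyme for full effect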
* = called active by the depositor; u = inconclusive; x = not tested or not shown.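 Rule for the calls, unless noted: active = mean inhibition above about 50% in the one-dose retest (limit read from the data); inactive = the rest.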

SMILES	SENP6 block	SENP7 block	SENP8 block-1	SENP8 block-2	Platelet DG rel	SENP8 confirm	SENP6 confirm	SENP7 confirm	Casp3 SENP sel	SENP luc ctr
N#C/C(=C(/O)c1ccc([N+](=O)[O-])s1)c1nc2ccccc2[nH]1	20	52*	32	3	8	5	8	6	16	5
COc1ccc(CN=C2NN=C(c3ccc(Cl)cc3)CS2)cc1	-8	-7	15	-5	3	x	x	x	x	x
C(=N\Nc1nc(-c2ccccc2)cs1)/c1ccncc1	40	14	-24	23	1	x	x	x	x	x
O=C(COC(=O)c1cccnc1Cl)c1ccccc1	78*	65*	1	23	4	56*	53*	87*	86*	71*
CC(C)C[C@H](NC(=O)[C@@H](O)[C@H](N)Cc1ccccc1)C(=O)O	-6	-6	x	-9	3	x	x	x	x	x
CCOC(=O)C1=C(COC(=O)C2CC(=O)N(CCc3ccccc3)C2)NC(=O)NC1C (configuration not stated)	-2	10	0	0	x	x	x	x	x	x
Cc1nc2cc(NCc3nc4ccccc4n3Cc3ccccc3)ccc2n1C	42	-1	-37	27	6	x	x	x	x	x
CS(=O)(=O)c1ccc2nc(NC(=O)CCNC(=O)c3ccc(Cl)cc3)sc2c1	-22	0	10	-4	x	x	x	x	x	x
O=C(CNC(=O)c1ccccc1)N/N=C/c1cccs1	8	1	19	-6	-4	x	x	x	x	x
O=C(Nc1cc(Cl)ccc1N1CCOCC1)c1ccc2c(c1)OCCO2	-30	-9	0	-4	-11	x	x	x	x	x
Cc1ccc(S(=O)(=O)N(C)c2ccc(C(=O)Nc3cccnc3)cc2)cc1	-4	0	7	1	-5	x	x	x	x	x
COc1cccc(-c2nc3ccccc3s2)c1O	77*	86*	-395	54*	7	39	58*	96*	74*	5
COc1ccc(O)c(-c2cc(-c3cccc(Br)c3)n[nH]2)c1	59*	7	-11	24	0	40	34	69*	-1	5
Cn1c(=N)n(CC(=O)c2ccc(Cl)c(Cl)c2)c2ccccc21	51*	52*	9	36	9	37	27	19	19	23
CC(=O)OCCCNc1cc(Sc2ccc(C)cc2)c2nonc2c1[N+](=O)[O-]	-2	-4	12	-4	14	x	x	x	x	x
Cc1nc2cc(NC(=O)NC(C)(C)C)ccc2n1C	6	1	23	1	0	x	x	x	x	x
CN(C)c1ccc(/C=C2\CCCCC2=O)cc1	62*	63*	-24	48	6	46	62*	81*	60*	29
O=C(/C=C/c1ccco1)Nc1cccnc1Cl	58*	54*	-2	48	5	58*	56*	86*	85*	63*
COc1ccccc1NS(=O)(=O)c1cccc(C(=O)NCC2(N3CCCCC3)CCCCC2)c1	x	x	14	x	x	x	x	x	x	x
Cc1cccc(/N=C/c2c(O)[nH]c3ccccc23)n1	88*	3	-3	75*	16	4	73*	94*	72*	38
c1coc(-c2nnc(-c3cccs3)o2)c1	3	16	-230	-7	-3	x	x	x	x	x
CCCCCN1C=CC(=C2C(=O)c3ccccc3C2=O)C=C1	96*	97*	24	96*	42	94*	96*	100*	96*	46
N#Cc1c(/N=C/c2ccco2)sc2c1CCC2	-6	-5	-18	19	1	x	x	x	x	x
CC(=O)N(/N=C1\Sc2ccccc2C1=O)c1ccccc1C	87*	63*	-7	90*	-4	15	82*	36	5	8
CCOc1ccc(NC(=O)Nc2cccnc2)cc1	60*	58*	18	22	28	22	24	75*	74*	47
O=C(N/N=C/c1ccc(Cl)cc1)c1ccc2nc[nH]c2c1	x	x	7	x	x	x	x	x	x	x
